Screening data as filed in PubChem BioAssay.
Mdm2 MdmX PPI – disrupts the human Mdm2-MdmX interaction; O15151+Q00987; SaOS-2 split-luciferase Mdm2/MdmX complementation, luminescence; inhibition, % at 8 µM; 3% of 330,000 active; AID 485346;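 active means inhibition of at least 50% at 8 µM in the primary screen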
Target sequence (O15151 whole entry, looked up): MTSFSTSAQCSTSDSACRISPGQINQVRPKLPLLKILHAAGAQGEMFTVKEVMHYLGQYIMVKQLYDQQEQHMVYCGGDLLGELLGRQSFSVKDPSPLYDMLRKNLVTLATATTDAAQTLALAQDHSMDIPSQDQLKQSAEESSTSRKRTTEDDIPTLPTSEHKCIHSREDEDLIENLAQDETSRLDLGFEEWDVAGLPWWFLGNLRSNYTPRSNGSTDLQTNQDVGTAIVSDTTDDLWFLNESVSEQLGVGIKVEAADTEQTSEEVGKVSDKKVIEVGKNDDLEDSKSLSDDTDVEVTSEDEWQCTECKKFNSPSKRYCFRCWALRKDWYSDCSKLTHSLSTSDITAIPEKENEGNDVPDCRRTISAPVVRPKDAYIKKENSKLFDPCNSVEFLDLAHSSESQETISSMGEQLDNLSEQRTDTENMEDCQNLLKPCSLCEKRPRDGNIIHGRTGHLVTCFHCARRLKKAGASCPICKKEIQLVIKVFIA
Target sequence (Q00987 whole entry, looked up): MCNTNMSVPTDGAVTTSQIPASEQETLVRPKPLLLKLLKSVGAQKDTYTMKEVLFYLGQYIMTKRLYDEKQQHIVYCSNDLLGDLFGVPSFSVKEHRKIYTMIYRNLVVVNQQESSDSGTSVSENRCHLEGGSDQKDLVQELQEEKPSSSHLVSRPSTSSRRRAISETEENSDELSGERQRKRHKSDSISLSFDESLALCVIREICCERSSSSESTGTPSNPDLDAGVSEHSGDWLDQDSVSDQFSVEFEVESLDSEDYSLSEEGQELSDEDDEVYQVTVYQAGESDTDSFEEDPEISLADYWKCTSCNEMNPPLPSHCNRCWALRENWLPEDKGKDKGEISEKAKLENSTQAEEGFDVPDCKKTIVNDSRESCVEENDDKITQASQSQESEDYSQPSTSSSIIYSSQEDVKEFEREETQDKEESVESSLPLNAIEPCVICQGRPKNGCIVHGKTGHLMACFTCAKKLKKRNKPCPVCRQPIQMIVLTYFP
PP5 primary – blocks human protein phosphatase 5 activity; P53041; purified PP5c, OMFP substrate fluorescence; inhibition, % at 6.7 µM; 0.18% of 320,000 active;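 active means inhibition above the campaign's mean inhibition across all tested compounds plus 3 SD, cut at about 9.5% in these data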
Beta cell apopt – blocks beta cell apoptosis; protection from apoptosis, % (test concentration not listed); 0.8% of 300,000 active; INS-1E cytokine-induced death, ATP luminescence, 48 h; percent of positive-control rescue, neutral wells zero;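 active means Every replicate reaches about 75%, or at least half do and their mean reaches it too, limit read from the data; inconclusive means At least half of replicates reach the limit but their mean does not; inactive means Under half of replicates reach the limit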;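 further: higher means more ATP so stronger rescue from cytokine killing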
PP1 counter – PP1-alpha (human) inhibition in PP5 counter-screen | P62136 | purified PP1alpha, OMFP fluorescence | inhibition, % at 6.7 µM | 0.9% of 320,000 active | AID 2235;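 active means inhibition above the mean inhibition of all tested compounds plus 3 SD, computed separately for each screening campaign, cut at about 15% in these data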
CSC inhib – cancer stem cell inhibition. 1.1% of 300,000 active. inhibition, % at 7.5 µM. cancer stem cell-like cells viability, luminescence; in the data active means inhibition above about 75%; inconclusive means no clear call, values can overlap the other calls; tested in HMLE shEcad cells
Calb FLC – C. albicans growth modulation with fluconazole; 0.57% of 300,000 active; AID 1979; C. albicans CaCi-2 (fluconazole-resistant clinical isolate) + fluconazole, Alamar Blue growth, 48 h; growth inhibition, % (test concentration not listed);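 active means growth inhibition above about 58% in most replicates, limit read from the data, passing the limit was not always enough; inconclusive means exactly half the replicates above a set limit; inactive means most replicates below a set limit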;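 further: all wells also contain fluconazole at 8 µg/ml as a sub-toxic cotreatment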
Mdm2-MdmX conf – confirmation of human Mdm2/MdmX interaction inhibitors; shares compounds with Mdm2 MdmX PPI; Mdm2-MdmX binding, luminescent assay; inhibition, % at 8 µM; 55% of 10,000 active; in the data active means inhibition above about 40%
FLuc counter – inhibits full-length luciferase, flagging false Mdm2/MdmX hits | shares compounds with Mdm2 MdmX PPI | SaOS-2 full-length luciferase counterscreen, luminescence | inhibition, % at 8 µM | 77% of 6,200 active | AID 504607;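 active means mean inhibition at 8 µM reaching about 37%, which flags the compound as non-specific, limit read from the data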;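 further: p53-null SaOS-2 cells with luciferase driven by a doxycycline-inducible promoter; compound on cells about two nights before reading with doxycycline added after day one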
Hits are given with their value. An excerpt weighted towards active compounds, which were near 4.9% of everything screened.

S=C(Nc1ccccc1)Nc1nc2ccccc2n1CCOc1ccccc1 was read as Mdm2 MdmX PPI 51, PP5 primary inactive, Beta cell apopt inactive, PP1 counter inactive, CSC inhib 98, Calb FLC 94 and Mdm2-MdmX conf inactive.
`Cc1cc(F)ccc1S(=O)(=O)Nc1ccccc1C(=O)Nc1ccccc1-c1nc2ccccc2[nH]1` gave Mdm2 MdmX PPI 96, PP5 primary inactive, Beta cell apopt 116, PP1 counter inactive, CSC inhib 79, Calb FLC inconclusive, Mdm2-MdmX conf 92 and FLuc counter 51.
CCc1cc2c(nc1CC)CCN(CC/C(C)=N/OC[C@H]1O[C@H](c3ccccc3)C=C[C@@H]1Oc1ccc(OC)cc1)C2 was read as Mdm2 MdmX PPI 54, Calb FLC inactive, Mdm2-MdmX conf 41 and FLuc counter 65.
CC(=O)c1ccc(Nc2cc(C)nc3c(C)cc(C)cc23)cc1 was read as Mdm2 MdmX PPI 64, PP5 primary inactive, Beta cell apopt 77, PP1 counter inactive, CSC inhib inactive, Calb FLC inactive, Mdm2-MdmX conf 61 and FLuc counter 65.
Cc1cc(Cl)ccc1OCCCC(=O)NCCN1C(=O)S/C(=C\c2cccnc2)C1=O was read as Mdm2 MdmX PPI inactive, PP5 primary inactive, Beta cell apopt inactive, PP1 counter inactive, CSC inhib inactive and Calb FLC inactive.
O=C(CN1CCc2cc3c(cc2C1)OCCCO3)Nc1cccc(Br)c1 was read as Mdm2 MdmX PPI inactive, PP5 primary inactive, Beta cell apopt inactive, PP1 counter inactive, CSC inhib inactive and Calb FLC inactive.
Cc1ccc(NC(=O)NNC(=O)c2cc3ccccc3cc2O)cc1 was read as Mdm2 MdmX PPI inactive, PP5 primary inactive, Beta cell apopt inactive, PP1 counter inactive, CSC inhib inactive and Calb FLC inconclusive.
O=C(CN1C(=O)c2cccc3cccc(c23)C1=O)N1CCN(c2ccccn2)CC1 was read as Mdm2 MdmX PPI 50, PP5 primary inactive, Beta cell apopt inactive, PP1 counter inactive, CSC inhib inactive, Calb FLC inactive and Mdm2-MdmX conf inactive.
Screening COc1ccc(S(=O)(=O)N2c3cc(C)ccc3OCC2C(C)(C)C)cc1 (stereo not drawn) returned Mdm2 MdmX PPI 56, PP5 primary inactive, Beta cell apopt inactive, PP1 counter inactive, CSC inhib inactive, Calb FLC inactive, Mdm2-MdmX conf 61 and FLuc counter 63.
`Cc1ccccc1NS(=O)(=O)c1ccc2c3c(cccc13)C(=O)N2C` gave Mdm2 MdmX PPI 53, PP5 primary inactive, PP1 counter inactive, CSC inhib inactive, Calb FLC inactive, Mdm2-MdmX conf 49 and FLuc counter 100.
CCOc1ccc(C(C(=O)NCC2CCCO2)N(Cc2cccc(OC)c2)C(=O)c2snc(C(N)=O)c2N)cc1 (stereo not drawn) was read as Mdm2 MdmX PPI inactive, PP5 primary inactive, Beta cell apopt inactive, PP1 counter inactive, CSC inhib inactive and Calb FLC inactive.
Cn1ncc(Cl)c1C(=O)NCC1CCCO1 (stereo not drawn) was read as Mdm2 MdmX PPI inactive, PP5 primary inactive, Beta cell apopt inactive, PP1 counter inactive, CSC inhib inactive and Calb FLC inactive.
CCN1C(=O)C(=Cc2cccc(OC)c2Oc2ccc([N+](=O)[O-])cc2[N+](=O)[O-])SC1=S was read as Mdm2 MdmX PPI 100, PP5 primary inactive, Beta cell apopt 99, PP1 counter inactive, CSC inhib 77, Calb FLC inactive, Mdm2-MdmX conf 95 and FLuc counter inactive.
O=C(c1ccco1)N(Cc1ccc2c(c1)OCO2)Cc1cc2cc3c(cc2[nH]c1=O)OCO3 was read as Mdm2 MdmX PPI 60, PP5 primary inactive, Beta cell apopt inactive, PP1 counter inactive, CSC inhib inactive, Calb FLC inactive and Mdm2-MdmX conf inactive.
For COc1ccc(-c2cc3c(=O)n(CC(=O)NCCCN4CCC(N5CCCCC5)CC4)ncn3n2)cc1 the results were Mdm2 MdmX PPI 67, PP5 primary inactive, Beta cell apopt inactive, PP1 counter inactive, CSC inhib inactive and Mdm2-MdmX conf inactive.
Cc1ccccc1[C@]1(C)ON(c2ccccc2C(F)(F)F)C1=O was read as Mdm2 MdmX PPI 80, PP5 primary inactive, Beta cell apopt inactive, PP1 counter inactive, CSC inhib inactive, Mdm2-MdmX conf 46 and FLuc counter 59.
CCOC(=O)c1cn(Cc2cccc(Cl)c2)c2cc(C)nn2c1=O was read as Mdm2 MdmX PPI inactive, PP5 primary inactive, Beta cell apopt inactive, PP1 counter inactive, CSC inhib inactive and Calb FLC inactive.
Screening Cc1nn(-c2cccc(Cl)c2)c(Cl)c1/C=N/NC(=O)c1cccs1 returned Mdm2 MdmX PPI 78, PP5 primary inactive, Beta cell apopt inactive, PP1 counter inactive, CSC inhib inactive, Calb FLC inactive, Mdm2-MdmX conf 54 and FLuc counter 48.
Screening O=C(CSc1nc(=O)n(CCCN2CCOCC2)c2c1CCCC2)Nc1ccc(Cl)cc1 returned Mdm2 MdmX PPI inactive, PP5 primary inactive, Beta cell apopt inactive, PP1 counter inactive, CSC inhib inactive and Calb FLC inactive.
Screening Cc1nc(SCC(=O)NCCN2C(=O)CSC2=O)nc(C)c1C returned Mdm2 MdmX PPI inactive, Beta cell apopt inactive and CSC inhib inactive.
`Cc1ccc(S(=O)(=O)N2c3cc(C)ccc3OCC2C(C)(C)C)cc1` (stereo not drawn) gave Mdm2 MdmX PPI 63, PP5 primary inactive, Beta cell apopt inactive, PP1 counter inactive, CSC inhib inactive, Calb FLC inactive, Mdm2-MdmX conf 72 and FLuc counter 48.
For COc1ccc2cc3c(N)nn(C(=O)c4cccc([N+](=O)[O-])c4)c3nc2c1 the results were Mdm2 MdmX PPI 88, PP5 primary inactive, Beta cell apopt inactive, PP1 counter inactive, CSC inhib inactive, Calb FLC inactive, Mdm2-MdmX conf 67 and FLuc counter inactive.
O=C(CNC(=O)C1CCCCC1)NC1CCCCC1 was read as Mdm2 MdmX PPI inactive, PP5 primary inactive, Beta cell apopt inactive, PP1 counter inactive, CSC inhib inactive and Calb FLC inactive.
For CCCCNC(=O)[C@@H]1CSC2c3ccccc3C(=O)N21 (stereo partly drawn) the results were Beta cell apopt inactive, CSC inhib inactive and Calb FLC inactive.
For COc1ccc(C2C(C(=O)c3ccc(C)o3)=C(O)C(=O)N2c2cc(C)on2)cc1OC (stereo not drawn) the results were Mdm2 MdmX PPI inactive, PP5 primary inactive, Beta cell apopt inactive, PP1 counter inactive, CSC inhib inactive and Calb FLC inactive.
Screening Cc1[nH]c2ccccc2c1-c1csc(NC(=O)CSCCO)n1 returned Mdm2 MdmX PPI inactive, PP5 primary inactive, Beta cell apopt inactive, PP1 counter inactive and Calb FLC inactive.
